Measurements taken from PubChem BioAssay AID1345085 (National Center for Advancing Translational Sciences (NCATS), 2018).
Results filed as inconclusive are left out. Activity calls are given as the source filed them. Calls come from the whole dose curve; as a rule, active = well fitted cell-killing curve with a large enough effect; inconclusive = small, poorly fitted or top-dose-only effect, or effect the other way; inactive = no such curve, though single readings can be large or run the other way.
% is set by controls: 0 for no effect and ±100 for the full control effect; potency is the fitted concentration of half-maximal effect.
Note: nearly all actives have a fitted effect of over 55% in size.

What follows are molecules tested on PA-1 (assay: Confirmatory qHTS for gynecologic anti-cancer compounds from libraries of approved drugs and bioactive compounds). Conditions: gynecologic cancer cell panel viability, ATPlite luminescence, 48 h; series mostly up to 57.6 µM; activity change, negative = viability loss: at the top concentration.
Outline: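 ATPlite luminescence read-out of cell viability; IC50 from 11-point 1:3 titrations, 57.5 uM to 0.977 nM, 48 h compound exposure at 37 C, 5% CO2. Cells seeded at 1,000/well 16 h before dosing.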
For `CCN(CC)CCCC(C)Nc1ccnc2cc(Cl)ccc12` (centres undefined), the “activity change, negative = viability loss” value was -1.96% [at 19.5 µM] (inactive). In the case of `CN1CCCC(n2nc(Cc3ccc(Cl)cc3)c3ccccc3c2=O)CC1` (centres undefined), the Potency is reported as 27.3 µM (active). With `Cc1nc(N)sc1-c1ccnc(Nc2ccc(N3CCOCC3)cc2)n1` the Potency was 4.32 µM (active). For `CCCCN(CCCC)C(=O)CN1C[C@H](c2ccc3c(c2)OCO3)[C@@H](C(=O)O)[C@@H]1c1ccc(OC)cc1`, the “activity change, negative = viability loss” value was 3.06% (inactive). `CC[C@]1(O)C[C@@H]2CN(CCc3c([nH]c4ccccc34)[C@@](C(=O)OC)(c3cc4c(cc3OC)N(C)[C@H]3[C@@](O)(C(=O)OC)[C@H](OC(C)=O)[C@]5(CC)C=CCN6CC[C@]43[C@@H]65)C2)C1` was tested, and the Potency was 0.109 µM (active). With `c1cc(N[C@@H]2CCNC2)nc(-c2cnc3ccc(-c4cn[nH]c4)cn23)c1` the Potency was 1.72 µM (active). In the case of `NC(=O)c1ccc2nc(-c3ccc(Oc4ccc(Cl)cc4)cc3)[nH]c2c1`, the Potency is reported as 6.85 µM (active). In the case of `C1CCC(C(CC2CCCCN2)C2CCCCC2)CC1` (centres undefined), the Potency is reported as 27.3 µM (active). `COCCOc1nc(-c2ccc(Cl)c(Cl)c2)n(-c2ccc(NC(=O)CCl)cc2)n1` was tested, and the Potency was 8.63 µM (active). `Cc1cnc(Nc2ccc(F)cc2Cl)nc1-c1c[nH]c(C(=O)NC(CO)c2cccc(Cl)c2)c1` (centres undefined) was tested, and the Potency was 24.3 µM (active). For `O=C(O)c1ccc(Nc2ncc3c(n2)-c2ccc(Cl)cc2C(c2c(F)cccc2F)=NC3)cc1`, the Potency was 0.968 µM (active). `CC(C)C[C@H](NC(=O)[C@H](CCc1ccccc1)NC(=O)CN1CCOCC1)C(=O)N[C@@H](Cc1ccccc1)C(=O)N[C@@H](CC(C)C)C(=O)[C@@]1(C)CO1` was tested, and the Potency was 2.43 µM (active). In the case of `CC[C@]1(O)C[C@H]2CN(CCc3c([nH]c4ccccc34)[C@@](C(=O)OC)(c3cc4c(cc3OC)N(C=O)[C@H]3[C@@](O)(C(=O)OC)[C@H](OC(C)=O)[C@]5(CC)C=CCN6CC[C@]43[C@@H]65)C2)C1`, the Potency is reported as 0.172 µM (active). `Cc1ccc(C(=O)N(CCCN)C(c2oc3cc(Cl)ccc3c(=O)c2Cc2ccccc2)C(C)C)cc1` (centres undefined) was tested, and the Potency was 0.0137 µM (active). In the case of `COc1cc(N2CCC(N3CCN(C)CC3)CC2)ccc1Nc1ncnc(Nc2ccccc2S(=O)(=O)C(C)C)n1`, the Potency is reported as 9.68 µM (active). For `Cc1nc(Nc2n[nH]c3c2CN(C(=O)NC(CN(C)C)c2ccccc2)C3(C)C)c2sccc2n1` (centres undefined), the Potency was 0.0243 µM (active). For `CC1=C(CO)C(=O)O[C@@H]([C@@H](C)[C@H]2CC[C@H]3[C@@H]4C[C@H]5O[C@]56[C@@H](O)C=CC(=O)[C@]6(C)[C@H]4CC[C@]23C)C1`, the Potency was 1.68 µM (active). In the case of `CCN1CCN(Cc2ccc(Nc3ncc(F)c(-c4cc(F)c5nc(C)n(C(C)C)c5c4)n3)nc2)CC1`, the Potency is reported as 2.43 µM (active). `O=c1[nH]c(=O)n([C@H]2C[C@H](O)[C@@H](CO)O2)cc1Br` was tested, and the “activity change, negative = viability loss” value was -6.35% (inactive). With `O=C(NOCC1CC1)c1ccc(F)c(F)c1Nc1ccc(I)cc1Cl` the Potency was 8.63 µM (active). `Cc1cc(Nc2cc(N3CCN(C)CC3)nc(/C=C/c3ccccc3)n2)n[nH]1` was tested, and the Potency was 3.85 µM (active). For `Cc1ccc(C(=O)Nc2ccc(CN3CCN(C)CC3)c(C(F)(F)F)c2)cc1C#Cc1cnc2cccnn12`, the Potency was 6.85 µM (active). `CCS(=O)(=O)c1cccc(-c2cc(C(=O)NC3CCN(C)CC3)c(C)c3[nH]c4ncc(C)cc4c23)c1` was tested, and the Potency was 1.06 µM (active). For `CC(Oc1ccc2[nH]nc(/C=C/c3cnn(CCO)c3)c2c1)c1c(Cl)cncc1Cl` (centres undefined), the Potency was 1.93 µM (active). In the case of `Nc1nc(=S)c2[nH]cnc2[nH]1`, the Potency is reported as 6.85 µM (active). In the case of `O=C1NC(=O)C(c2cnc3ccccn23)=C1c1cn2c3c(cccc13)CN(C(=O)N1CCOCC1)CC2`, the Potency is reported as 10.9 µM (active). `COc1ccc(-c2nc3ccc(C4=NNC(=O)CC4C)cc3[nH]2)cc1` (centres undefined) was tested, and the Potency was 21.7 µM (active). `CC[C@@]1(O)C(=O)OCc2c1cc1n(c2=O)Cc2cc3cc(O)ccc3nc2-1` was tested, and the Potency was 0.109 µM (active). For `COc1c(C)c2c(c(O)c1C/C=C(\C)CCC(=O)O)C(=O)OC2`, the Potency was 2.17 µM (active). In the case of `CN1C(=O)C(Cc2c[nH]c3ccccc23)NC1=S` (centres undefined), the “activity change, negative = viability loss” value is reported as 11% [at 19.5 µM] (inactive). With `Oc1cn2c(n1)Nc1ccc(Cl)c(Cl)c1C2` the “activity change, negative = viability loss” value was 5.17% [at 19.5 µM] (inactive). `Cc1cc(Nc2nc(N[C@@H](C)c3ccc(F)cc3)c(C#N)cc2F)n[nH]1` was tested, and the Potency was 3.06 µM (active). With `CC1=C(/C=C/C(C)=C/C=C/C(C)=C/C(=O)Nc2ccc(O)cc2)C(C)(C)CCC1` the Potency was 4.85 µM (active). For `CNc1nccc(-c2cccnc2Oc2cc(C(=O)Nc3cccc(C(F)(F)F)c3)ccc2C)n1`, the Potency was 17.2 µM (active).
